From PubChem BioAssay
aSyn UTR act – Activators via SNCA 5'UTR binding, MLPCN; activity score, % (tested at 7.5 µM), hits read low; 300,000 tested, 7.1% active; AID 1814, 2009; alpha-synuclein 5'UTR reporter, activators screen; in the data active = activity score below about -60%
Numbers without * were called inactive. The list is a sample of the results.

SMILES	aSyn UTR act
O=[N+]([O-])c1ccc(N=Nc2ncc[nH]2)cc1	-95.6*
Cc1nc2ccccc2c(=O)n1NCc1cc(Br)cs1	-81.0*
COc1ccc(-n2nc(C(=O)NCC(=O)N3CCN(c4ccc(F)cc4)CC3)c3ccccc3c2=O)c(OC)c1	-65.2*
CCOC(=O)c1c(C)[nH]c(C2=NNC(=Nc3ccccc3)SC2)c1C	-96.8*
Nc1nccc(-c2ccc(-n3cccc3)cc2)n1	-132.1*
Cc1cc([N+](=O)[O-])ccc1NC(=O)c1cccc(NC(=O)C(C)C)c1	-98.8*
Cc1c(NC(=O)c2cc(C3CC3)on2)c(=O)n(-c2ccccc2)n1C	-61.7*
Cc1ccc(Nc2nnc(SCC(=O)Nc3cccnc3Cl)s2)cc1C	-108.9*
N/C(=N\OC(=O)c1ccc2ccccc2c1)c1ccccc1Cl	-140.3*
O=C(CCSc1nc2ccccc2s1)N/N=C/c1c(O)ccc2ccccc12	65.9
O=C(CN1C(=O)S/C(=C\C=C\c2ccccc2)C1=O)N1CCOCC1	-126.3*
CCc1ccc(Nc2nc(C)cc(C)n2)cc1	-179.4*
Cc1nc(OCC(C)C)c2sc3nc4c(cc3c2n1)COC(C)(C)C4	-130.4*
c1ccc(C2CCC3(CC2)Oc2ccccc2C2CC(c4cccnc4)=NN23)cc1 (stereo not drawn)	-85.6*
CCOC(=O)C1CCN(C(=O)COc2ccc(Cl)cc2)CC1	-75.5*
Cc1ccc2c(c1)cc1c(=O)[nH]ncn12	-67.1*
Cc1nc2cc(-c3ccccc3)sc2c(=O)n1N	110.7
O=C(Nc1ccc([N+](=O)[O-])cc1)Nc1nc(-c2ccc(Cl)s2)cs1	91.5
CCN(CC)S(=O)(=O)c1ccc(N/N=C/c2cc(OC)ccc2O)nc1	86.8
Cc1ccc(NC(=O)c2ccc(OC(=S)N3CCOCC3)cc2)cc1	-74.9*
O=C(C#Cc1ccccc1)Nc1cccc(F)c1	-383.2*
O=C(Nc1ccc2c(c1)OCO2)c1cc(C2CC2)on1	-148.2*
Clc1ccc(-c2cn3c(n2)CCC3)cc1	-192.2*
c1ccc(-c2nc3ccccc3[nH]2)nc1	-81.0*
Cc1ccc(C2=NNC3(CCOC(C)(C)C3)S2)cc1 (stereo not drawn)	-163.9*
SMILES	aSyn UTR act
O=C(Nc1ccc(F)cc1)c1c(Cl)nc2ccccn12	-111.5*
O=C(/C=C/c1ccccc1)NC1CC2CCC1C2 (stereo not drawn)	-110.2*
Cc1occc1C(=O)NCCCc1ccccc1	-70.8*
N#CCCN1CCCc2cc(N=Nc3ccc(C(F)(F)F)cc3)ccc21	-191.4*
Cc1nc(-c2ccc(Cl)cc2)sc1C1(C)CC(c2cccc(F)c2)=NO1 (stereo not drawn)	-67.1*
O=C(N/N=C/c1ccc(OC(=O)c2ccccc2Br)cc1)c1ccccn1	-89.9*
Cc1ccccc1OCC(=O)O/N=C(\N)c1ccncc1	-102.7*
COc1ccccc1/C=C/C(=O)NCCC1=CCCCC1	-149.9*
O=C(NC(=S)Nc1ccc2c(c1)OCCO2)c1cccc(Br)c1	-301.6*
O=C1c2ccccc2C(=O)c2[nH]c(=O)[nH]c21	93.0
OC1CCCN(c2c3c(nc4cc(-c5cccc(F)c5)nn24)CCCC3)C1 (stereo not drawn)	-98.5*
CN(C)S(=O)(=O)Oc1cccc(C(=O)Nc2cccc(Cl)c2)c1	-169.5*
COc1ccc(C)cc1NC(=O)CCc1c(C)nn(-c2ccc(N3CCCCC3)nn2)c1C	-94.7*
Nc1nn(-c2ccccc2)nc1C(=O)OCc1ccccc1	-62.5*
Cc1ccc(-c2nc3ccccc3s2)cc1NC(=S)NC(=O)c1cccc2ccccc12	-97.3*
CC1(C)CC(=O)c2cnc(N3CCc4ccccc43)nc2C1	-117.7*
FC(F)Sc1ccc(NC(=S)NCC2CCCCC2)cc1	-66.9*
C/C(=N/NC(=O)c1cccs1)c1cccs1	-81.7*
Cc1ccc(NC(=O)c2ccc3c(c2)CCN3S(C)(=O)=O)cc1C	-111.6*
O=C(O)c1ccc(N/N=C/c2cc3ccccc3nc2Cl)cc1	-142.8*
Clc1ccc(CSc2ncccn2)cc1	-80.0*
CCc1ccc(N=C2N=C(N)c3ccccc32)cc1	-98.4*
CCOC(=O)c1sc2ccccc2c1NC(=O)c1coc2ccccc2c1=O	-73.9*
Cc1ccsc1/C=N/Nc1ncnc2nc[nH]c12	-90.3*
S=C(Nc1ccc(Cl)cc1)c1nc2ccccc2[nH]1	-78.7*
SMILES	aSyn UTR act
COc1ccc(NC(=O)c2cc3c([nH]c4ccccc43)c(C)n2)cc1	-84.2*
CC1(C(=O)Nc2nc3ccccc3s2)CC1(Br)Br (stereo not drawn)	-117.9*
Nc1ccc(C(=O)Nc2nccs2)cc1	-87.4*
CC(=O)N1CCN(S(=O)(=O)c2cccc(C(=O)Nc3ccc(C)cn3)c2)CC1	-71.4*
CCS(=O)(=O)NCCc1csc(-c2ccccc2)n1	-63.2*
COc1ccc(/C=N/Nc2ncc(Br)cn2)c(OC)c1	-139.3*
CCC(=O)n1nc(-c2ccco2)nc1SCc1ccccc1	-74.2*
COCCn1c(=O)[nH]c2cc(C(=O)Nc3cccc(F)c3)ccc2c1=O	-112.7*
C/C(Cc1ccccc1)=N\NC(=O)c1ccccn1	-66.7*
CCC(C)c1ccc(OCC(=O)Nc2ccc(Cl)cn2)cc1 (stereo not drawn)	-72.3*
Nc1nn2cc(-c3ccc(Br)cc3)nc2c2ccccc12	-164.5*
COc1ccc(-c2cc3nc(C)n(N)c(=O)c3s2)cc1	115.5
CCN(CC)c1ccc2c(c1)OC(N)=C(C#N)C2c1cccnc1 (stereo not drawn)	75.3
